About 2,000 (36%) of roughly 5,500 compounds were called active. About 18% were inconclusive and are not listed. Rule as the data show it: active = normalized growth mostly below about 0.91 (no sharp cut-off); inconclusive = no clear call, values can overlap the other calls; inactive = mostly above about 0.92. The list shows a part of the results.
Assay: chemical genetic growth profiling, strain panel (AID 1159580);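 also: tested at 20 µM; growth read once vehicle control cultures reached saturation at 30 °C; 1 = growth at the plate median or of vehicle wells; lower values mean less growth of the strain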
Conditions: S. cerevisiae deletion strains, growth OD
[1] = locus YHR030C, strain SLT2, active compounds read low
[2] = locus YHR079C, strain IRE1, active compounds read low
[3] = locus YJL095W, strain BCK1, active compounds read low
[4] = locus YJR066W, strain TOR1, active compounds read low
[5] = locus YLR113W, strain HOG1, active compounds read low
[6] = locus YNL183C, strain NPR1, active compounds read low
[7] = locus YOR231W, strain MKK1, active compounds read low
[8] = locus YPL256C, strain CLN2, active compounds read low

Measured: normalized growth

CC(=O)O[C@]1(C(C)=O)CCC2C3C=C(Cl)C4=CC(=O)CC[C@]4(C)C3CC[C@@]21C (some centres not stated)
inactive: locus YAL021C, strain ccr4, active compounds read low 1.02 | locus YAL026C, strain drs2, active compounds read low 1.04 | locus YAL030W, strain snc1, active compounds read low 0.978 | locus YBL061C, strain skt5, active compounds read low 0.997 | locus YBR009C, strain hhf1, active compounds read low 0.999 | locus YBR023C, strain chs3, active compounds read low 1.01 | locus YBR171W, strain sec66, active compounds read low 1.01 | locus YBR231C, strain swc5, active compounds read low 1 | locus YBR279W, strain paf1, active compounds read low 1 | locus YCL011C, strain gbp2, active compounds read low 1 | locus YCL016C, strain dcc1, active compounds read low 0.988 | locus YCL069W, strain vba3, active compounds read low 1.01 | locus YCR088W, strain abp1, active compounds read low 1.01 | locus YDL005C, strain med2, active compounds read low 0.991 | locus YDL040C, strain nat1, active compounds read low 1 | locus YDR001C, strain nth1, active compounds read low 1.01 | locus YDR069C, strain doa4, active compounds read low 0.967 | locus YDR137W, strain rgp1, active compounds read low 0.894 | locus YDR159W, strain sac3, active compounds read low 0.925 | locus YDR195W, strain ref2 1.02 | locus YDR297W, strain sur2, active compounds read low 0.957 | locus YDR334W, strain swr1, active compounds read low 1.01 | locus YDR335W, strain msn5, active compounds read low 0.974 | locus YDR392W, strain spt3, active compounds read low 0.832 | locus YEL003W, strain gim4, active compounds read low 1.01 | locus YEL037C, strain rad23, active compounds read low 1.02 | locus YEL061C, strain CIN8 (second series), active compounds read low 1.01 | locus YER015W, strain faa2, active compounds read low 1.01 | locus YER016W, strain bim1, active compounds read low 0.984 | locus YER111C, strain swi4, active compounds read low 1.01 | locus YER155C, strain BEM2 (second series), active compounds read low 0.99 | locus YFR010W, strain ubp6, active compounds read low 1.03 | locus YGL167C, strain pmr1, active compounds read low 0.993 | locus YGL173C, strain kem1, active compounds read low 1.03 | locus YGL227W, strain vid30, active compounds read low 0.998 | locus YGL240W, strain doc1, active compounds read low 0.952 | locus YGL253W, strain hxk2, active compounds read low 0.991 | locus YHR013C, strain ard1, active compounds read low 1.06 | locus YHR027C, strain rpn1, active compounds read low 0.985 | [1] 1.03 | [2] 1.04 | locus YHR142W, strain chs7, active compounds read low 1 | locus YJL092W, strain hpr5, active compounds read low 1.01 | locus YJL095W, strain BCK1 (second series), active compounds read low 0.983 | [3] 0.991 | locus YJL115W, strain asf1, active compounds read low 1.03 | locus YJL129C, strain trk1, active compounds read low 1.01 | locus YJL154C, strain vps35, active compounds read low 1.01 | locus YJL164C, strain tpk1, active compounds read low 1.01 | locus YJL166W, strain qcr8, active compounds read low 0.98 | locus YJL187C, strain SWE1, active compounds read low 0.952 | [4] 0.98 | locus YKL160W, strain elf1, active compounds read low 0.977 | locus YKR026C, strain gcn3, active compounds read low 1.01 | locus YKR091W, strain srl3, active compounds read low 1.01 | locus YLL001W, strain dnm1, active compounds read low 1.02 | locus YLL026W, active compounds read low 1 | locus YLL041C, strain sdh2, active compounds read low 0.993 | locus YLR027C, strain aat2, active compounds read low 0.97 | [5] 0.923 | locus YLR221C, strain rsa3, active compounds read low 0.986 | locus YLR258W, strain gsy2, active compounds read low 0.958 | locus YLR262C, strain YPT6 (second series), active compounds read low 0.947 | locus YLR320W, strain mms22, active compounds read low 0.991 | locus YLR342W, strain FKS1, active compounds read low 0.974 | locus YLR357W, strain rsc2, active compounds read low 1.04 | locus YLR370C, strain arc18, active compounds read low 0.973 | locus YLR384C, strain iki3, active compounds read low 0.981 | locus YML120C, strain ndi1, active compounds read low 0.967 | locus YMR058W, strain fet3, active compounds read low 1.02 | locus YMR125W, strain sto1, active compounds read low 1 | locus YMR129W, active compounds read low 0.967 | locus YMR205C, strain PFK2, active compounds read low 0.943 | locus YMR231W, strain pep5, active compounds read low 1.02 | locus YNL071W, strain lat1, active compounds read low 1.01 | [6] 0.958 | locus YNL209W, strain ssb2, active compounds read low 0.99 | locus YNL248C, strain rpa49, active compounds read low 1.03 | locus YNL322C, strain KRE1 (second series), active compounds read low 1.01 | locus YNR049C, strain mso1, active compounds read low 0.97 | locus YOR001W, strain rrp6, active compounds read low 0.99 | locus YOR070C, strain gyp1, active compounds read low 0.978 | locus YOR080W, strain dia2, active compounds read low 0.996 | locus YOR083W, strain WHI5, active compounds read low 0.997 | locus YOR106W, strain vam3, active compounds read low 1.03 | [7] 0.994 | locus YOR265W, strain rbl2, active compounds read low 0.979 | locus YOR270C, strain vph1, active compounds read low 1.01 | locus YOR290C, strain snf2, active compounds read low 1.01 | locus YPL051W, strain arl3, active compounds read low 1 | locus YPL078C, strain atp4, active compounds read low 0.996 | locus YPL106C, strain sse1, active compounds read low 1.01 | locus YPL240C, strain hsp82, active compounds read low 1 | [8] 1.04

C=C1CC2C3C=C(C)C4=CC(=O)CC[C@]4(C)C3CC[C@]2(C)[C@@]1(OC(C)=O)C(C)=O (some centres not stated)
inactive: [1] 0.955 | [2] 0.933 | [3] 0.955 | [4] 0.922 | [5] 0.92 | [6] 0.876 | [7] 0.955 | [8] 0.916

From PubChem BioAssay AID1159580 (chemical genetic matrix, 2015)
